Reference: the supplement of paper PMC11732987, “Enantioselective OTUD7B fragment discovery through chemoproteomics screening and high-throughput optimisation” (Communications Chemistry, 2025)

Legend:
Assay in all cases: log2 ratio of Biotin-Ahx-Ub-VS probe labelling (fragment/DMSO); higher = less target engagement (more negative = stronger competition), active = hit call of the paper (q ≤ 0.05, log2 ratio ≤ -1)
Settings in all cases: compound concentration: 200 uM; treatment time: 3 h
USP34 = USP34 (UniProt Q70CQ2)
USP34, sequence (Q70CQ2 whole entry, the tested form may be a part): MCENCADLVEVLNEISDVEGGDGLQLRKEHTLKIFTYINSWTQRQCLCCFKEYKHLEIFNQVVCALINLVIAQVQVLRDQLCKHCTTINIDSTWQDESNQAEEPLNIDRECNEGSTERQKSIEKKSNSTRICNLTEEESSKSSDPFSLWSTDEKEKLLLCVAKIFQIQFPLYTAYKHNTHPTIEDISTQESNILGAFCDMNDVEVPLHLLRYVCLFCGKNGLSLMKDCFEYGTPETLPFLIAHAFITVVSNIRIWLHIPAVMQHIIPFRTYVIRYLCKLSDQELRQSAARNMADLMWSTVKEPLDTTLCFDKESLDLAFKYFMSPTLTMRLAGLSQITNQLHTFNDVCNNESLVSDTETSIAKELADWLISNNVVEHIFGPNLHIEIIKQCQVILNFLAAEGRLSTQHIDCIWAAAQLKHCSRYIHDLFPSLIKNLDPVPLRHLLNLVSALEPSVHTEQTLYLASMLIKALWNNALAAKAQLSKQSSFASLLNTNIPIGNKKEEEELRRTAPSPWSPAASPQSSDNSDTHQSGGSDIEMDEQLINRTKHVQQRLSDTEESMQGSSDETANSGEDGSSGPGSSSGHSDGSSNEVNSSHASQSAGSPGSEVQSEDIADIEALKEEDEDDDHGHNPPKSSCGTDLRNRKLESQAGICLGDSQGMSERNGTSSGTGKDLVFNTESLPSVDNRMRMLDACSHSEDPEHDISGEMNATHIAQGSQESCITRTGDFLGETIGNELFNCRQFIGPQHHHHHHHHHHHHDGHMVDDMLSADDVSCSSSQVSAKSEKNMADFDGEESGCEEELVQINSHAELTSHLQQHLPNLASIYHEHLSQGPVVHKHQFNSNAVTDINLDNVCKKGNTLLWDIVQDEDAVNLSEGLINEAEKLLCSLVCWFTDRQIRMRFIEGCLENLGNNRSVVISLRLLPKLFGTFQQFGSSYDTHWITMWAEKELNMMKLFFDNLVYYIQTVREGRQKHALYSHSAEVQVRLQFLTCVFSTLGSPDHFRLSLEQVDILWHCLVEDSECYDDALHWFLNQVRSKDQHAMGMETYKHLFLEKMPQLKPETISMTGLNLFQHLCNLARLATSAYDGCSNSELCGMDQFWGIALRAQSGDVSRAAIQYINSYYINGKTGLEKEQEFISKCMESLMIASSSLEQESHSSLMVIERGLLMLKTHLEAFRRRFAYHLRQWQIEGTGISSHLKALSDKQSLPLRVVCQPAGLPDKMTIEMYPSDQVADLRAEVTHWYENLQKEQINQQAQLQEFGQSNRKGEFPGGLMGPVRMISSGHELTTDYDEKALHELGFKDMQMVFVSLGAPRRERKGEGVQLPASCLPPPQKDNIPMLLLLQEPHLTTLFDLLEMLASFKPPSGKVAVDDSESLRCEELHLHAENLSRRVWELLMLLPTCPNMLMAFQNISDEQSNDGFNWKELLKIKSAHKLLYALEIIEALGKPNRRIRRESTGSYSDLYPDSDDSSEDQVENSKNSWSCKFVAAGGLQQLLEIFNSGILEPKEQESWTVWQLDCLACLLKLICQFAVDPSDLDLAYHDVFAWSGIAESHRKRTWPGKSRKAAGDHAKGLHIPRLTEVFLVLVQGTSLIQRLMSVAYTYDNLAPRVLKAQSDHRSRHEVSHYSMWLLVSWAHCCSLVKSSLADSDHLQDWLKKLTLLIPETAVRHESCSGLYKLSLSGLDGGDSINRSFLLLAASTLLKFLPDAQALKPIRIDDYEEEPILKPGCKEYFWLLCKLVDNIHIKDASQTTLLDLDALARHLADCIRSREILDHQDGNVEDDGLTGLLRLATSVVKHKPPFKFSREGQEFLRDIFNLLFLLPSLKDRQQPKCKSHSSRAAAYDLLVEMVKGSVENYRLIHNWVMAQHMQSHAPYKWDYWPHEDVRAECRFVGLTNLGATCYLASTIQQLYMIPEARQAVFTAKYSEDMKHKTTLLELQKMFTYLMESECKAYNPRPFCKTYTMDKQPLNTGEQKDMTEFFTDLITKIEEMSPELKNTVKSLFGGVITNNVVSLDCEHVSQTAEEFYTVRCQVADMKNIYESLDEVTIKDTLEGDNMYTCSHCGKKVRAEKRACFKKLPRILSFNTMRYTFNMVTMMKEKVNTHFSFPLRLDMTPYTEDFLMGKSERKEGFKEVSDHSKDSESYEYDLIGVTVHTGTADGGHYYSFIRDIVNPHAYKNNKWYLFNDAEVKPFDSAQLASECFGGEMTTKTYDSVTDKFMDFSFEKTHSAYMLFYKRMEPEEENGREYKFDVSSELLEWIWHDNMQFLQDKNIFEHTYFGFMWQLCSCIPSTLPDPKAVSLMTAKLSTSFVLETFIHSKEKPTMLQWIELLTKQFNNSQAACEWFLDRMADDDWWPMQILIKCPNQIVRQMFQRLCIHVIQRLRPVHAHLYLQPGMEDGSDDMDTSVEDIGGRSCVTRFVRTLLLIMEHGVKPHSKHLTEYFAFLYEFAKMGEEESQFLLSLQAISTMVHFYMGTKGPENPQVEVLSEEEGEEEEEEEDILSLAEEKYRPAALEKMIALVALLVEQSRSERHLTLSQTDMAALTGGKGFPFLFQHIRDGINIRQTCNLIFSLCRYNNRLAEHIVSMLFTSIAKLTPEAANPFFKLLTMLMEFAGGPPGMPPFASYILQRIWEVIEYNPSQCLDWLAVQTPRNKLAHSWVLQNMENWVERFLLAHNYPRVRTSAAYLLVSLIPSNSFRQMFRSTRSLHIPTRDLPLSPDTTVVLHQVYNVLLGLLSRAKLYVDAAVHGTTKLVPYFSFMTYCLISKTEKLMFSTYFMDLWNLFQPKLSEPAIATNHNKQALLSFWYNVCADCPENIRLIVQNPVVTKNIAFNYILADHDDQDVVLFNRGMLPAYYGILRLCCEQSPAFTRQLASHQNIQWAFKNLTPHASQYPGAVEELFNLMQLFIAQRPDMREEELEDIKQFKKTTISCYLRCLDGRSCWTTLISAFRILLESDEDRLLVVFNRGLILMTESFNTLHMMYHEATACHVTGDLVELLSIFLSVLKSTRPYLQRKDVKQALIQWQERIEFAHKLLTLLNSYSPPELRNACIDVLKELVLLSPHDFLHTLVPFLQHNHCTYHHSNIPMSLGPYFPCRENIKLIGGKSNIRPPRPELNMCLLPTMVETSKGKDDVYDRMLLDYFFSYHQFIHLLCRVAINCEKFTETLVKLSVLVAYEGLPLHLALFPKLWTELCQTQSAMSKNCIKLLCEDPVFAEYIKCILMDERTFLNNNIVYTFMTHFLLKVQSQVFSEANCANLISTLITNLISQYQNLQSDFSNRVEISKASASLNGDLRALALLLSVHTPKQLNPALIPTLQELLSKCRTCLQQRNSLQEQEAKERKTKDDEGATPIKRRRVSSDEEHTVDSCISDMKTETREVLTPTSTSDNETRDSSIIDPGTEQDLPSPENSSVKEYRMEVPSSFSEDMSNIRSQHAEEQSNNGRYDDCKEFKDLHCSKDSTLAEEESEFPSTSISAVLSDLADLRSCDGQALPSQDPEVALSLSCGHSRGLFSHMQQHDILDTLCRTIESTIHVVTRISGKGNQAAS
Summary of the method: (§1)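 Labelled DUBs from HEK293T lysate were NeutrAvidin-enriched, digested with LysC and trypsin, and run by diaPASEF LC-MS/MS. Before that, each 495 µg sample in Tris/CHAPS/IGEPAL buffer with protease inhibitors was treated in triplicate with fragment at 200 µM or vehicle for 3 h, then with Biotin-Ahx-Ub-VS at 0.5 µM final for 1 h. Values are average log2 ratios of fragment over vehicle by unpaired t-test, based on global-median-normalised Spectronaut label-free quantities from proteins with ≥2 unique peptides.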

USP36 = molecular target: T1, USP36 (UniProt Q9P275)
T1 sequence (whole entry): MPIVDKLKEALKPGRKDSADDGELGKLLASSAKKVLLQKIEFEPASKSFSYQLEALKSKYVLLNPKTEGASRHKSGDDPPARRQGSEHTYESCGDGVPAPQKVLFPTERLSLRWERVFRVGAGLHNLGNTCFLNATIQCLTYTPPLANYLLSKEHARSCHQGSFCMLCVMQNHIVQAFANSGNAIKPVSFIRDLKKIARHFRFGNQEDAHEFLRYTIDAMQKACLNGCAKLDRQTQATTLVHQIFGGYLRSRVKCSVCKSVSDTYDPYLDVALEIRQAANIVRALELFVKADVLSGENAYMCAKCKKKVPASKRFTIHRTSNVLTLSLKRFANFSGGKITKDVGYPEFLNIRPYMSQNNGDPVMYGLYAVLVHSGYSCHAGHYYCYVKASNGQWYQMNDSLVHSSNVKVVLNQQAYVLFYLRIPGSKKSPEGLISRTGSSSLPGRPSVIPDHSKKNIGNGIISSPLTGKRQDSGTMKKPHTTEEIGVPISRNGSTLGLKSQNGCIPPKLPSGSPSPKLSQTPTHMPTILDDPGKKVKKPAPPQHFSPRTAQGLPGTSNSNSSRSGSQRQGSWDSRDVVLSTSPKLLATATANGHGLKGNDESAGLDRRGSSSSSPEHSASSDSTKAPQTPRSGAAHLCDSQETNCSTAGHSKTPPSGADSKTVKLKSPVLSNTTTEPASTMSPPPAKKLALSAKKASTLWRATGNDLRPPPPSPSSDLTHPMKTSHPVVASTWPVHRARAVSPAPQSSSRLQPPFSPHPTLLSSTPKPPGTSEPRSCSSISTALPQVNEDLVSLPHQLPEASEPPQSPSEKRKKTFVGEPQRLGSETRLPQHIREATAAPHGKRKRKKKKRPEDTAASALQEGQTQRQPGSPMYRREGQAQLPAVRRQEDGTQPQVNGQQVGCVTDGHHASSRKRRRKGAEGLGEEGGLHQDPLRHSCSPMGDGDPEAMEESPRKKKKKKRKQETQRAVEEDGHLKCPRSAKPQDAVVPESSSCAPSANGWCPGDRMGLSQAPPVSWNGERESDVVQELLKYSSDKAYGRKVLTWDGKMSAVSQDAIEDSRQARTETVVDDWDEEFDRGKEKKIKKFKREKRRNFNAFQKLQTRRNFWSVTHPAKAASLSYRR
Summary of the method: as §1

USP38 = molecular target: T2, USP38 (UniProt Q8NB14)
T2 sequence (whole entry): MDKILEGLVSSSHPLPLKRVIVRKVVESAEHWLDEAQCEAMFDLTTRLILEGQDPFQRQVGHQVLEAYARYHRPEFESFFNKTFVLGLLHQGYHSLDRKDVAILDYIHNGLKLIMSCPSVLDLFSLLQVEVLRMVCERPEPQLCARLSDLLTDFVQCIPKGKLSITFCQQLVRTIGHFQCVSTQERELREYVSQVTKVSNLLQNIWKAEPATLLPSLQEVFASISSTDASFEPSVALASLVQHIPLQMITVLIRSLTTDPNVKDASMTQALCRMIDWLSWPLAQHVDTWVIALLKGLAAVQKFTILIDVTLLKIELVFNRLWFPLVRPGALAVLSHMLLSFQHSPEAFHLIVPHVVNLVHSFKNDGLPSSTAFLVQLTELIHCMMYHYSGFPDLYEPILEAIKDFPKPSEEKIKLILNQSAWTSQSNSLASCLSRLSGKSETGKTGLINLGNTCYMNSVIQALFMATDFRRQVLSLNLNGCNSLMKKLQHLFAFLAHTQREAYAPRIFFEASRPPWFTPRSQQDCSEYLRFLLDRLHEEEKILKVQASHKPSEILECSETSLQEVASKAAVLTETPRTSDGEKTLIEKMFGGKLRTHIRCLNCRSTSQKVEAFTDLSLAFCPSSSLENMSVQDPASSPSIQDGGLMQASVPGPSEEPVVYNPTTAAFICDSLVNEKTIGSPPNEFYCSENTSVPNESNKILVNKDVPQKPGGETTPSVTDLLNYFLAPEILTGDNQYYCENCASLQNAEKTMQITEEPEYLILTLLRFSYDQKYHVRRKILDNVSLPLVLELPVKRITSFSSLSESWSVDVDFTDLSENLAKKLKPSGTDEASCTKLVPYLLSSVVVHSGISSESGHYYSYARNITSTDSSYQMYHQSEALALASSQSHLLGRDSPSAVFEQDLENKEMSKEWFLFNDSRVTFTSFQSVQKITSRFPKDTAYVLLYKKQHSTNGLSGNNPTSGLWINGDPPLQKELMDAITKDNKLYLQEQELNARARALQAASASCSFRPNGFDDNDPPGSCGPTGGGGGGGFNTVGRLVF
Summary of the method: as §1

USP39 = molecular target: T3, USP39 (UniProt Q53GS9)
T3 sequence (whole entry): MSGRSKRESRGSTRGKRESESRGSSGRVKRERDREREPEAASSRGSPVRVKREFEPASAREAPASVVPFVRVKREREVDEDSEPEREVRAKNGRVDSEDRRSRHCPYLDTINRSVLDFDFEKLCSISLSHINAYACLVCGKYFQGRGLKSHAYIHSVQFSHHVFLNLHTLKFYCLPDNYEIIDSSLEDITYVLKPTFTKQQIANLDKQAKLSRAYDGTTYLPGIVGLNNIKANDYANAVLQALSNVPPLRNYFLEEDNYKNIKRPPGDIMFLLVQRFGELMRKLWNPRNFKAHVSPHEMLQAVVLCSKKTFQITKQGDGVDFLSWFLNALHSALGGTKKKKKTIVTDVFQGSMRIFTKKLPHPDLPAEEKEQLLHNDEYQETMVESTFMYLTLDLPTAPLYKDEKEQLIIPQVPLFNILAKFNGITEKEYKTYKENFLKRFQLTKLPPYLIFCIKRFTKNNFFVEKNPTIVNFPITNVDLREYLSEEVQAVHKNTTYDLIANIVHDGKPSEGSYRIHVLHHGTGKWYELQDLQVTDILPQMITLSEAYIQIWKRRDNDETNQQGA
Summary of the method: as §1

USP4 = molecular target: T4, USP4 (UniProt Q13107)
T4 sequence (whole entry): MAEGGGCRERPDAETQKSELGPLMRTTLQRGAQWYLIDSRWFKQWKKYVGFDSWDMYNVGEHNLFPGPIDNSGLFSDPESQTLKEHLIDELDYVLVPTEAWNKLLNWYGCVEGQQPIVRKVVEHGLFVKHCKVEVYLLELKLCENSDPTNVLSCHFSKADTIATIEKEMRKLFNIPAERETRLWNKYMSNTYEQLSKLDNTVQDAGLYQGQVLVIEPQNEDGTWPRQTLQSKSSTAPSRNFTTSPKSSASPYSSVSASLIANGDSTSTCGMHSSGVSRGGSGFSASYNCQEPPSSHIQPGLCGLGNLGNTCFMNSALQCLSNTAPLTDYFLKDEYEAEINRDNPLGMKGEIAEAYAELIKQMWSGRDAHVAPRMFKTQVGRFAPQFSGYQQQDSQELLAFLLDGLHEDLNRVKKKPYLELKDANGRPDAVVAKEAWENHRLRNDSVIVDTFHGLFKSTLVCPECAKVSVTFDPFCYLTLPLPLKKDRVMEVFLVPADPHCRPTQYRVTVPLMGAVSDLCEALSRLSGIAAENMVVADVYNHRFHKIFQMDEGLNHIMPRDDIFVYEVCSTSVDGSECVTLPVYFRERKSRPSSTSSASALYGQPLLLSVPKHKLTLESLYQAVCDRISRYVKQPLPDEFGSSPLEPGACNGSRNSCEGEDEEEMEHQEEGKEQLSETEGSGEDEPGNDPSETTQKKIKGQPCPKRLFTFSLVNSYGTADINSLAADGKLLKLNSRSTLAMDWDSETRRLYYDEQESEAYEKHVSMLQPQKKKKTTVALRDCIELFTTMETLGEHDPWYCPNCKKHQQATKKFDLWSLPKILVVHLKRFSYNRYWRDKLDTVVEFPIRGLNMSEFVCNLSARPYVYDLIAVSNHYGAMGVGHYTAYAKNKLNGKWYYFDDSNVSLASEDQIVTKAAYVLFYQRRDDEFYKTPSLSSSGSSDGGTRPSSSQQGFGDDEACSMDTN
Summary of the method: as §1

Measured: log2 ratio of Biotin-Ahx-Ub-VS probe labelling

O=C(CCl)NCc1cccc(N2CCCC2=O)c1
inactive: USP34 -0.203 | USP36 -0.212 | USP38 -0.128 | USP39 -0.0958 | USP4 0.0693
